“And” between values parts separate entries of the source, which are not always exact repeats. Equal values may be shown once. Inconclusive results are not listed. Some structures have more than one record in an assay (separate samples or runs), and their calls can disagree. The source made the active and inactive calls. How the source made its calls, unless noted: active means hit-call score of the fitted dose curve at least 0.9, where 1 is the maximum; inactive means score below 0.9.
Experiments:
[1] = BSK_3C_TissueFactor: BioMAP Diversity Plus: 3C Assay for Tissue Factor Biomarker Activity (AID 2282997); conditions: BioMAP 3C HUVEC, tissue factor biomarker readout; actives raise or lower the signal
Procedure, shortened: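 Human vascular primary cells (umbilical vein endothelium) received test chemical; Tissue Factor was determined by ELISA at 24 h, and both gain and loss of signal versus DMSO were fitted.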

[2] = BSK_3C_uPAR: BioMAP Diversity Plus: 3C Assay for Urokinase-type plasminogen activator receptor (uPAR) Biomarker Activity (AID 2282998); conditions: BioMAP 3C HUVEC, uPAR biomarker ELISA; actives raise or lower the signal
Procedure, shortened: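 Readout: ELISA for surface uPAR. System: human umbilical vein endothelial primary cells, 24 h after chemical exposure. Analysis: bidirectional fit, DMSO baseline.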

[3] = BSK_3C_VCAM1: BioMAP Diversity Plus: 3C Assay for Vascular cell adhesion molecule 1 (VCAM1) Biomarker Activity (AID 2282999); conditions: BioMAP 3C HUVEC, VCAM1 ELISA, cytokine-stimulated; actives raise or lower the signal
Procedure, shortened: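 Human umbilical vein endothelial cells (3C system), biomarker read by ELISA 24 h after dosing; bidirectional fit against DMSO baseline. Cytotoxicity tracked by SRB total-protein staining in parallel cultures at biomarker time.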

[4] = BSK_4H_Eotaxin3: BioMAP Diversity Plus: 4H Assay for Eotaxin 3 Biomarker Activity (AID 2283000); conditions: primary human endothelial cells (HUVEC); actives raise or lower the signal
Procedure, shortened: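 Readout is Eotaxin-3 (CCL26) level by ELISA in primary human umbilical vein endothelial cells harvested 24 h after chemical exposure; activity fitted in both directions against DMSO control.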

[5] = read-out: Intercellular Adhesion Molecule 1 (ICAM1), ICAM1 (gene 3383); assay: BSK_3C_ICAM1: BioMAP Diversity Plus: 3C Assay for Intercellular Adhesion Molecule 1 (ICAM1) Biomarker Activity (AID 2283003); conditions: primary human endothelial cells (HUVEC); actives raise or lower the signal
Procedure, shortened: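 Primary human umbilical vein endothelial cells in the BioMAP 3C system were exposed to chemicals for 24 h, then ICAM-1 was quantified by ELISA. Activity was fitted bidirectionally against the DMSO negative control baseline.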

[6] = BSK_3C_Proliferation: Cell Proliferation Assessment in the BioMAP Diversity Plus: 3C Assay (AID 2283006); conditions: primary human endothelial cells (HUVEC);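 on AC50: potency may reflect either rise or fall in cell number versus DMSO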
Procedure, shortened: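 Human umbilical vein endothelial cells were grown sub-confluent and exposed to chemical for 48 h, then fixed with 10% TCA and stained with 0.1% sulforhodamine B; absorbance at 560 nm gave relative cell number, fitted bidirectionally against DMSO baseline.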

[7] = read-out: E-selectin (Homo sapiens) (UniProt P16581); assay: BSK_3C_Eselectin: BioMAP Diversity Plus: 3C Assay for Eselectin Biomarker Activity (AID 2283015); conditions: primary human endothelial cells (HUVEC); actives raise or lower the signal
Procedure, shortened: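 HUVEC, 3C stimulation; compound exposure 24 h; E-selectin by ELISA; gain- or loss-of-signal fitted bidirectionally vs DMSO baseline.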

[8] = read-out: Interleukin-1 alpha (IL1a), IL1A (gene 3552); assay: BSK_BE3C_IL1a: BioMAP Diversity Plus: BE3C Assay for Interleukin-1 alpha (IL1a) Biomarker Activity (AID 2283016); conditions: primary human bronchial epithelial cells; actives raise or lower the signal
Procedure, shortened: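 Human primary bronchial epithelial cells (BE3C system) were dosed with compound and IL-1a measured by ELISA 24 h later. Activity was fitted bidirectionally against DMSO baseline; cytotoxicity was tracked in parallel cultures by SRB total-protein staining.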

[9] = read-out: Plasminogen activator inhibitor-1 (PAI1), SERPINE1 (gene 5054); assay: BSK_BE3C_PAI1: BioMAP Diversity Plus: BE3C Assay for Plasminogen activator inhibitor-1 (PAI1) Biomarker Activity (AID 2283037); conditions: primary human bronchial epithelial cells; actives raise or lower the signal
Procedure, shortened: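 Human primary bronchial epithelial cells were exposed to chemical for 24 h, then PAI-1 was quantified by ELISA. Activity was fitted bidirectionally relative to the DMSO negative control baseline.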

[10] = BSK_LPS_PGE2: BioMAP Diversity Plus: LPS Assay for Prostaglandin E2 (PGE2) Biomarker Activity (AID 2283082); conditions: primary human HUVEC with PBMC; actives raise or lower the signal;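 on AC50: secreted prostaglandin E2 measured by ELISA in LPS-stimulated co-culture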
Procedure, shortened: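 HUVEC plus PBMC co-culture stimulated with LPS; secreted PGE2 quantified by ELISA 24 h after chemical dosing. Activity fitted bidirectionally against DMSO as negative control and baseline; parallel SRB total-protein staining served as cytotoxicity check.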

[11] = target: Estrogen receptor beta (Homo sapiens) (UniProt Q92731); assay: OT_ER_ERbERb_0480: Odyssey Thera (OT) 8-hour HEK293T Protein-Complementation Assay for Estrogen Receptor-beta/-beta Homodimer (AID 2283357; active means hit-call score of the fitted dose curve at least 0.9, where 1 is the maximum;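 further: active means signal gain over DMSO baseline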)
Chain of Estrogen receptor beta (Homo sapiens) (Q92731 whole entry, looked up, the tested form may be a part): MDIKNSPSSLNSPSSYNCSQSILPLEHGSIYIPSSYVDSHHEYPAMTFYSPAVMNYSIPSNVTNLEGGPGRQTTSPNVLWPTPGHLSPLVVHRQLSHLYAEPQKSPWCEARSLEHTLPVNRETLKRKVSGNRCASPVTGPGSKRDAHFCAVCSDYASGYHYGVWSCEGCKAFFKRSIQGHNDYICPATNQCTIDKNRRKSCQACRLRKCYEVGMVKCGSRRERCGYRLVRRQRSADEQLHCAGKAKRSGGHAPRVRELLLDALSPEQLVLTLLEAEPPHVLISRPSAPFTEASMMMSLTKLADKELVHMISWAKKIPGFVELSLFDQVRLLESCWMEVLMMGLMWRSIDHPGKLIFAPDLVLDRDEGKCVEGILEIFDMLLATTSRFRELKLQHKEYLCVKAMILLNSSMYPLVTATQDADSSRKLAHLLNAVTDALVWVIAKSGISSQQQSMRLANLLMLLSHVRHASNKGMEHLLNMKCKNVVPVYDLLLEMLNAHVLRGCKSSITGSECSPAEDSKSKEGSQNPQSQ
Procedure, shortened: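 Fluorescence intensity, nuclear for agonists and nuclear plus cytoplasmic for antagonists, was quantified by laser scanning cytometry versus vehicle after 8 h treatment. The cells were HEK293T stably carrying ER beta LBD fragment-complementation partners.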

[12] = target: Retinoic acid receptor RXR-alpha (Homo sapiens) (UniProt P19793); assay: OT_NURR1_NURR1RXRa_1440: Odyssey Thera (OT) 24-hour HEK293T Protein Complementation Assay for Nurr1/retinoid X receptor (RXR) (AID 2283386; active means hit-call score of the fitted dose curve at least 0.9, where 1 is the maximum)
Chain of Retinoic acid receptor RXR-alpha (Homo sapiens) (P19793 whole entry, looked up, the tested form may be a part): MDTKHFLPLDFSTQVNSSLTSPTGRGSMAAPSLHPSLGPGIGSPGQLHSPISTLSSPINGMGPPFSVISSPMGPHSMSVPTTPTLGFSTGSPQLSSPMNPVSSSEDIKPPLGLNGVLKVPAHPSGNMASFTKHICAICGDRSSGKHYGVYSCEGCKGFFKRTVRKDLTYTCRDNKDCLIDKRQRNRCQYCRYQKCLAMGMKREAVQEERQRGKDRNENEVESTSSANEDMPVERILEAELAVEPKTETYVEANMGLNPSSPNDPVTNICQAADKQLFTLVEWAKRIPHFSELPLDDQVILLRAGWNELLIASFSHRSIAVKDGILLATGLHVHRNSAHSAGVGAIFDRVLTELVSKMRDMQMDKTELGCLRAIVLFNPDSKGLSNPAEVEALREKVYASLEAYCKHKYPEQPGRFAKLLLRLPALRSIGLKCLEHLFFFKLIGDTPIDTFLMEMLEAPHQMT
Procedure, shortened: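 HEK293T cells were dosed with compound and read 24 h later by fluorescence intensity in a protein-fragment complementation format, where Nurr1–RXRα interaction reconstitutes a split reporter. Activity was fitted as gain of signal relative to DMSO baseline.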

[13] = target: Peroxisome proliferator-activated receptor gamma (Homo sapiens) (UniProt P37231); assay: OT_PPARg_PPARgSRC1_1440: Odyssey Thera (OT) 24-hour Protein-Complementation Assay for Peroxisome Proliferator-activated Receptor Gamma/ SRC-1 Co-activator (AID 2283388; active means hit-call score of the fitted dose curve at least 0.9, where 1 is the maximum;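 further: nuclear to cytoplasmic ratio of reconstituted Venus YFP fluorescence in fixed imaged cells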)
Chain of Peroxisome proliferator-activated receptor gamma (Homo sapiens) (P37231 whole entry, looked up, the tested form may be a part): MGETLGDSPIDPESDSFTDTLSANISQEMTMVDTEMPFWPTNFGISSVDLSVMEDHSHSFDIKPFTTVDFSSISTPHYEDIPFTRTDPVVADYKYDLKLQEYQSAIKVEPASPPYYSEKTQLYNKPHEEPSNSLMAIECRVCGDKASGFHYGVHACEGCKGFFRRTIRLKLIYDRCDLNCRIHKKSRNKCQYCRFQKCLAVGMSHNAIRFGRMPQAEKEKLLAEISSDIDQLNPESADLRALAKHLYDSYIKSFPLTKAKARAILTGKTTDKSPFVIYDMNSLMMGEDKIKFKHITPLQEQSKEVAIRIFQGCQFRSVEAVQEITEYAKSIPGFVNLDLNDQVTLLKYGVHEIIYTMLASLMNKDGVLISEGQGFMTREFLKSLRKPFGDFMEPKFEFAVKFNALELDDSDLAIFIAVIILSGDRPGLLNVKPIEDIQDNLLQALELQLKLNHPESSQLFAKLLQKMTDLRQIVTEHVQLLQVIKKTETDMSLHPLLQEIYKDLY
Procedure, shortened: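 Readout: nuclear-to-cytoplasmic 488 nm fluorescence ratio, ≥350 cells per image, 8 images per well, after 24 h compound exposure of HEK293T expressing PPARg/SRC-1 split-YFP fusions. Activity fitted in positive direction against DMSO.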

[14] = ACEA_AR_agonist_AUC_viability: ACEA Biosciences xCELLigence Real-Time Cell Analysis on Androgen Receptor Agonism for Viability (AID 2283775; active means hit-call score of the fitted dose curve at least 0.9, where 1 is the maximum;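 on AC50: viability read 80 hours after compound addition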)
Procedure, shortened: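 Read-out is area under the impedance curve at 80 h post-dose in 22Rv1 cells, with DMSO as baseline and signal loss taken as reduced viability. Compounds ran in duplicate from 100 uM final.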

[15] = CCTE_Harrill_HTTr_Viability_MCF7: CCTE's 6-hour Cell Viability Assessment for the High-Throughput Transcriptomics (HTTr) Platform, in MCF-7 cells cultured in DMEM + 10% fetal bovine serum, Harrill Lab (AID 2284010)
Procedure, shortened: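 Membrane integrity was scored by high-content imaging of propidium iodide dye exclusion after a 6 h exposure across an eight-point dilution series. Data were fitted bidirectionally relative to DMSO as negative control and baseline.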

[16] = target: Retinoic acid receptor RXR-alpha (Homo sapiens) (UniProt P19793); assay: OT_NURR1_NURR1RXRa_0480: Odyssey Thera (OT) 8-hour HEK293T Protein Complementation Assay for Nurr1/retinoid X receptor (RXR) (AID 2283385; active means hit-call score of the fitted dose curve at least 0.9, where 1 is the maximum)
Procedure, shortened: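 HEK293T cells expressing Nurr1 and RXRα fused to reporter fragments were dosed with compound for 8 hours. Complex formation was read as fluorescence intensity and analysed as gain of signal against DMSO as baseline.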

[17] = ACEA_AR_antagonist_AUC_viability: ACEA Biosciences xCELLigence Real-Time Cell Analysis on Androgen Receptor Antagonism for Viability (AID 2283776; active means hit-call score of the fitted dose curve at least 0.9, where 1 is the maximum;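 further: area under impedance growth curve at 80 h after dosing as viability; hits lower the growth signal relative to DMSO meaning cytotoxicity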)
Procedure, shortened: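 22Rv1 human prostate cancer cells were seeded on electrode plates, monitored overnight, then exposed to eight 1:4 dilutions from 100 uM final. Impedance-based growth kinetics at 80 h gave an AUC viability endpoint normalized to DMSO.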

[18] = target: human Retinoid X Receptor beta (RXRb), RXRB (gene 6257) (UniProt P28702); assay: ATG_RXRb_TRANS: Attagene TRANS-FACTORIAL HepG2 Assay for human Retinoid X Receptor beta (RXRb) (AID 2283013; active means hit-call score of the fitted dose curve at least 0.9, where 1 is the maximum)
Chain of human Retinoid X Receptor beta (RXRb), RXRB (gene 6257) (P28702 whole entry, looked up, the tested form may be a part): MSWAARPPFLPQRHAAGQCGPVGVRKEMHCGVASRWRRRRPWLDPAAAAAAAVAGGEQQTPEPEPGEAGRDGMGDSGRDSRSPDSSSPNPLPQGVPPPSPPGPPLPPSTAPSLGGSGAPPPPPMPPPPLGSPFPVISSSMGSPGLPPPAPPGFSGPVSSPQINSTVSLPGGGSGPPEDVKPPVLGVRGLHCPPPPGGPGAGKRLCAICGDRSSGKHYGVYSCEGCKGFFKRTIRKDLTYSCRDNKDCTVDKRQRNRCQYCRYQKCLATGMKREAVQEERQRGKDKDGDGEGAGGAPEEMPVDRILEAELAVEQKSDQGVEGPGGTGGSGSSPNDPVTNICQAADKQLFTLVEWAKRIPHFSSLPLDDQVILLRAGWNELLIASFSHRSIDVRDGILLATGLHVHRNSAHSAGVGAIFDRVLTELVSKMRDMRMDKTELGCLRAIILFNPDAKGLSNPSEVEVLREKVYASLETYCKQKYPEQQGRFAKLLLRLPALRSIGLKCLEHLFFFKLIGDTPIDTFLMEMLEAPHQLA
Procedure, shortened: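 HepG2 cells transiently transfected with multiplexed reporter units driven by GAL4-UAS and exogenous chimeric NR-Gal4 proteins; treated 24 h. Reporter mRNA measured by RT-PCR, 6-FAM labelling and capillary electrophoresis; gain-of-signal fitted versus DMSO baseline.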

[19] = target: Estrogen-related receptor gamma (Homo sapiens) (UniProt P62508); assay: ATG_ERRg_TRANS: Attagene TRANS-FACTORIAL HepG2 Assay for human Estrogen-Related Receptor gamma (ERRg) (AID 2282977; active means hit-call score of the fitted dose curve at least 0.9, where 1 is the maximum;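 further: hits increase reporter signal over DMSO so potencies reflect activators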); conditions: HepG2 Attagene TRANS reporter, ERRg transactivation
Chain of Estrogen-related receptor gamma (Homo sapiens) (P62508 whole entry, looked up, the tested form may be a part): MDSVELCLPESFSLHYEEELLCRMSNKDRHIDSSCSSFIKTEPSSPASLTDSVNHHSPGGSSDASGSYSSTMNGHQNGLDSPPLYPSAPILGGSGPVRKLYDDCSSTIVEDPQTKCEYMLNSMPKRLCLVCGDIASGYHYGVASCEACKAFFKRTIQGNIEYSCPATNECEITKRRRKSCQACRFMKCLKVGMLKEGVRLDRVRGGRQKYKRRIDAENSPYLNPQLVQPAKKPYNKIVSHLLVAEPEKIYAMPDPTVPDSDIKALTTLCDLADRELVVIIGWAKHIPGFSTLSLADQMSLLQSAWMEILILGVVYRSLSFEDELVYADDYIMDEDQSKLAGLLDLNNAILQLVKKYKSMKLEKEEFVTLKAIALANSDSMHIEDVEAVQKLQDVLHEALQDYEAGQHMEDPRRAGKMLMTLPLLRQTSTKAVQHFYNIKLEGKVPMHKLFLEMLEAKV
Procedure, shortened: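 HepG2 cells transiently transfected with multiplexed GAL4-UAS reporter units and chimeric NR-Gal4 constructs were exposed to test chemicals for 24 h. Reporter mRNA was measured by RT-PCR, 6-FAM primer extension, HpaI digestion and capillary electrophoresis; gain-of-signal versus DMSO.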

[20] = CCTE_Harrill_HTTr_CellCount_MCF7: CCTE's Cell Proliferation Assessment for the High-Throughput Transcriptomics (HTTr) Platform, Harrill Lab (AID 2284012; active means hit-call score of the fitted dose curve at least 0.9, where 1 is the maximum;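 further: cells exposed to compound for six hours; intended direction is loss of nuclei count meaning fewer cells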)
Procedure, shortened: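 MCF-7 cells were exposed for 6 h to an eight-point dilution series; Hoechst-labeled nuclei were counted by high content imaging. Curves were fitted bidirectionally against DMSO as negative control and baseline, with signal loss indicating reduced cell count.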

Measured: AC50

Chain of E-selectin (Homo sapiens) (P16581 whole entry, looked up): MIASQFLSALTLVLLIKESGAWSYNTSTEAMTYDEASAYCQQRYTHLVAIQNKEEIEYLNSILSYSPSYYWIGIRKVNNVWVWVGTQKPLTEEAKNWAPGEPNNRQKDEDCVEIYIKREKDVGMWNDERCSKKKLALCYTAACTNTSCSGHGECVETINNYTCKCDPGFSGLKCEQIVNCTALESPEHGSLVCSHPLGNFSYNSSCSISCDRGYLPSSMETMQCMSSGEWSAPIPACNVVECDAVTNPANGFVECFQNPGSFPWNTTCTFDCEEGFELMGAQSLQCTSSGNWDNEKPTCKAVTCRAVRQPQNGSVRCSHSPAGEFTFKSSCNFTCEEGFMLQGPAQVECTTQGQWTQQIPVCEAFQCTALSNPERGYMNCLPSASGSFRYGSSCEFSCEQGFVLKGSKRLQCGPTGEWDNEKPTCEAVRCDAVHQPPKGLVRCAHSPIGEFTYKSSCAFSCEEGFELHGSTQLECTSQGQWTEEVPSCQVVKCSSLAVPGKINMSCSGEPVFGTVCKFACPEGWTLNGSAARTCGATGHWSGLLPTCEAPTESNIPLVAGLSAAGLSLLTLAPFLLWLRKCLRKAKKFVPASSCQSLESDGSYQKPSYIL

C=CCN(CC=C)C(=O)C(Cl)Cl
inactive: [1] | [2] | [3] | [4] | [5] | [6] | [7] | [8] | [9] | [10] | [11] | [12] | [13] | [14] | [15]

c1ccc2c(c1)CCCC2
inactive: [11] | [16] | [13] | [14] | [17]

C=CC(=O)OC
inactive: [18]

CCNCC
inactive: [19]

CC(C)[C@@H](C(=O)O[C@@H](C#N)c1cccc(Oc2ccccc2)c1)c1ccc(Cl)cc1
active: [14] 41.6 µM | [17] 50 µM
inactive: [11] | [13] | [14] | [17] | [20]

Oc1ccc(C2(c3ccc(O)cc3)c3ccccc3-c3ccccc32)cc1
active: [1] 12.7 µM and 12.5 µM | [2] 11.5 µM and 9 µM | [3] 15.6 µM and 14 µM | [4] 9.96 µM and 9.53 µM | [5] 32.5 µM and 22.6 µM | [6] 6.04 µM and 6.12 µM | [7] 18.1 µM and 23.5 µM | [8] 5.35 µM and 5.31 µM | [9] 5.27 µM and 5.31 µM | [10] 11.8 µM
inactive: [10]

Oc1ccc(Cl)cc1
inactive: [16] | [12] | [13] | [17] | [20]

Nc1ccc(Cl)c(Cl)c1
active: [17] 1.14 µM
inactive: [19] | [18] | [11] | [16] | [12] | [13] | [14] | [15] | [20]

CC(C)CCCCCCCOC(=O)c1ccccc1C(=O)OCCCCCCCC(C)C
inactive: [19] | [1] | [2] | [3] | [4] | [5] | [6] | [7] | [8] | [9] | [10] | [15] | [20]

O=S(=O)(O)O
inactive: [15] | [20]

CCOC(=O)NC(=S)Nc1ccccc1NC(=S)NC(=O)OCC
inactive: [19] | [11] | [13] | [15] | [20]
active: [17] 4.35 µM

COc1cc(OC)nc(Oc2cccc(Oc3nc(OC)cc(OC)n3)c2C(=O)O)n1
inactive: [11] | [16] | [12] | [13] | [14] | [17] | [15]

CC(C)COP(=O)(OCC(C)C)OCC(C)C
inactive: [1] | [2] | [3] | [4] | [5] | [6] | [18] | [7] | [8] | [9] | [10]

Cc1cc(C)c(C2=C(OC(=O)CC(C)(C)C)C3(CCCC3)OC2=O)c(C)c1
inactive: [11] | [16] | [12] | [13] | [14] | [17]

CC(C)(C)C(O)C(Oc1ccc(-c2ccccc2)cc1)n1cncn1 (stereo not given)
inactive: [1] | [3] | [5] | [8] | [10] | [15] | [20]
active: [2] 32.2 µM | [4] 32.3 µM | [6] 31 µM | [7] 29.9 µM | [9] 5.39 µM

CC(C)(C)C(=O)CCl
active: [1] 20 µM | [3] 20 µM | [4] 20 µM | [6] 16.9 µM | [7] 20 µM
inactive: [19] | [2] | [5] | [18] | [8] | [9] | [10] | [20]

From PubChem BioAssay (EPA / NIEHS)
